Sampled rows, rich in hits. Any-hit rate of the full collection: about 11%.
PI5P4Ka inh: blocks human PI5P4K alpha kinase activity; P48426; PI5P4Kalpha enzyme, ADP-Glo luminescence, 60 min; active compounds read low; max response, %; actives 1.2% (n = 330,000); active = max response of -50% or lower; inconclusive = between -30% and -50%; inactive = -30% or higher; note: value at the top dose of about 77 µM; % is set by controls: 0 for no effect and ±100 for the full control effect
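Luminescence from ADP-Glo served as readout of PI5P4Kalpha activity in a qHTS format. Reaction: enzyme, substrate, compound, ATP at 5 microM final, 60 min at RT.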
JMJD2A Tudor inh: JMJD2A Tudor domain (human) inhibition; Potency, µM (titrated, usually from 114 µM), inactives show top-dose activity change, negative = inhibition, actives largely listed as inhibitors; O75164; AlphaScreen JMJD2A-Tudor / H3K4me3 peptide binding; actives 4.4% (n = 390,000); note: potency is the fitted concentration of half-maximal effect; % is set by controls: 0 for no effect and ±100 for the full control effect; nearly all actives have a fitted effect of over 50% in size
HP1b chromo inh: blocks HP1-beta chromodomain binding to methylated histone tails; P83916; AlphaScreen HP1-beta / biotin-H3K9me3 peptide binding; Potency, µM (top dose mostly 114 µM), for inactives: at the top dose activity change, negative = inhibition, most hits filed as inhibitors; actives 0.56% (n = 390,000); note: potency is the fitted concentration of half-maximal effect; nearly all actives have a fitted effect of over 70% in size
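Compound inhibition of the preformed complex between 50 nM HP1-beta and 50 nM biotinylated H3K9me3 peptide was read by AlphaScreen. Buffer was PBS pH 7.4 with 0.01% Tween-20. Incubations ran 30 min at room temperature, with 10 ug/mL donor/acceptor beads.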
G9a block: blocks human histone lysine methyltransferase G9a; G9a H3K9 monomethylation, AlphaScreen, 2 h; Potency, µM (doses to about 102 µM), inactives show top-dose activity, negative = inhibition, actives largely listed as inhibitors; actives 8.8% (n = 350,000); AID 504332; note: potency is the fitted concentration of half-maximal effect; % is set by controls: 0 for no effect and ±100 for the full control effect; nearly all actives have a fitted effect of over 75% in size
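Readings reflect AlphaScreen signal from monomethyl-H3K9 antibody detection. HMT at 20 nM; substrate b-H3K9 500 nM; cofactor SAM 20 uM; 2 h RT reaction; compounds tested as titrations in qHTS with 15 min preincubation.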
BAZ2B block: blocks human BAZ2B. Q9UIF8. AlphaScreen BAZ2B-H3K14Ac peptide displacement. Potency, µM (titrated, usually from 114 µM), inactives show at the top dose activity change, negative = inhibition, most hits filed as inhibitors. actives 4.4% (n = 360,000). AID 504333; note: potency is the fitted concentration of half-maximal effect; % is set by controls: 0 for no effect and ±100 for the full control effect; nearly all actives have a fitted effect of over 60% in size
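Complex of BAZ2B and biotin-H3K14Ac (50 nM apiece) forms over 30 min at RT, then faces library compounds up to 110 uM for another 30 min; AlphaScreen beads added, 20 min dark incubation, luminescence read.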
L3MBTL1 inh: blocks human L3MBTL1; Q9Y468; AlphaScreen L3MBTL1–H3K9me1 peptide binding; Potency, µM (doses to about 57.1 µM), for the others: at the highest dose activity, negative = inhibition, usual class: inhibitors; actives 0.66% (n = 230,000); note: potency is the fitted concentration of half-maximal effect; % is set by controls: 0 for no effect and ±100 for the full control effect; nearly all actives have a fitted effect of over 60% in size
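AlphaScreen assay: L3MBTL1 (50 nM final) was preincubated 30 min at room temperature with biotinylated H3(1-15)K9me1 peptide (75 nM final), then 30 min with library compounds; streptavidin donor and nickel chelate acceptor beads (10 ug/mL final) added, 30 min dark.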
Starred values were filed as active, the others as inactive; ? = inconclusive; . = no result given; [ ] = dose if it differs, or a comment. Unless noted, calls come from the whole dose curve; as a rule, active = well fitted inhibition curve with a large enough effect; inconclusive = small, poorly fitted or top-dose-only effect; inactive = no such curve, though single readings can be large or run the other way.

SMILES	PI5P4Ka inh	JMJD2A Tudor inh	HP1b chromo inh	G9a block	BAZ2B block	L3MBTL1 inh
Cc1cccc(NC(=O)CSc2cn(CC(=O)N3CCC(C)CC3)c3ccccc23)c1C	.	0.7%	33.0%	2.2%[59 µM]	-19.6%	.
COc1ccc(OC)c(CCNC(=O)c2c(C)nn(-c3ccc(F)cc3)c2-n2cccc2)c1	.	-28.6%	25.2%	?	?	.
CC(C)Cc1ccc(S(=O)(=O)Nc2cc3c(cc2N2CCOCC2)n(C)c(=O)c(=O)n3C)cc1	.	-11.7%	6.7%	-1.3%[59 µM]	-14.9%	.
CCN(CC)CCOc1ccc(Cc2ccccc2)cc1	.	.	.	7.5%[59 µM]	.	.
CC[n+]1c(/C=C/Nc2ccccc2)oc2ccc(OC)cc21	1.7	10.3%	47.9%	?	-5.7%	1.9%
C/C(CC(=O)NC(C)(C)C)=N\NC(=O)c1ccccc1N	8.5	39.8µM*	4.2%	?	-20.3%	.
CCOC(CNC(=O)c1ccc(N2CCc3ccccc32)c([N+](=O)[O-])c1)OCC	-0.8	56.2µM*	28.2µM*	11.2µM*	39.8µM*	?
C/C(=N/Nc1ccc(C(=O)O)cc1)c1ccc2c(c1)Nc1ccccc1S2	-23.2	?	?	.	.	.
O=C(Cn1ccn(-c2ccc(F)c(F)c2)c(=O)c1=O)Nc1ccccc1F	.	-7.6%	37.3%	-8.4%[59 µM]	2.1%	.
O=C(Nc1ccc2cn[nH]c2c1)c1c(Cl)cccc1Cl	-24.1	?	1.1%	1.78µM*	50.1µM*	9.9%
CCn1c(CNC(=O)C23CC4CC(CC(C4)C2)C3)nnc1SCC(=O)Nc1ccc(F)cc1	.	1.3%	50.2%	-2.4%[59 µM]	-3.0%	.
CCOc1cccc(C(=O)NC(=S)NCc2cccnc2)c1	-3.1	-25.6%	16.4%	-50.2%[59 µM]	-20.4%	-0.4%
Cn1c(SCc2ccc(Cl)cc2)nnc1C1CC1	-1.2	1.3%	35.5%	31.6µM*	-18.1%	-5.6%
COc1ccc(C2C(C(C)=O)=C(O)C(=O)N2CCc2c[nH]c3ccccc23)cc1OC (stereo unspecified)	0.0	-14.6%	26.7%	25.1µM*	-32.9%	.
Cc1ccc(CNC(=O)c2ccc(CSCc3ccccc3Cl)o2)cc1	.	-7.0%	40.6%	0.0%[59 µM]	5.5%	.
O=C(Nc1ccc(F)cc1)[C@H](Cc1ccccc1)N1Cc2ccccc2C1=O	.	-18.9%	18.7%	-8.5%[59 µM]	-13.5%	.
CCCCOc1cccc(C(=O)O)c1	4.5	-24.2%	34.2%	-2.5%[12.7 µM]	-38.0%	.
Cc1cc(C)cc(-n2c(C)cc(C=C(C#N)C#N)c2C)c1	1.0	-17.6%	12.7%	11.8%[12.7 µM]	-5.5%	-4.0%
Cn1c(-c2ccc(F)cc2)cnc1SCC(=O)N1CCCc2ccccc21	4.1	-29.1%[57.1 µM]	?	44.7µM*	31.6µM*	-16.8%
Cc1ccc(C(=O)CNc2ccc(Cl)cc2)cc1	-2.8	-23.4%	16.6%	?	?	.
O=S(=O)(CCc1ccncc1)c1ccc(Cl)cc1	2.0	-20.9%	7.4%	35.5µM*	?	.
COCCCNc1oc(-c2ccc(COc3ccc(Cl)cc3)o2)nc1C#N	.	?	-27.8%	8.91µM*	?	.
Cc1ccc(NC(=O)C(Cc2ccccc2)NS(=O)(=O)c2ccc3c(c2)c(=O)n(C)c(=O)n3C)c(C)c1 (stereo unspecified)	.	-11.8%	22.4%	-36.7%[59 µM]	-14.2%	.
N#CCCN1CCN(C(=S)c2ccc(-c3ccc(Cl)cc3)o2)CC1	-17.7	44.7µM*	?	?	39.8µM*	.
CN1CCN(c2ccc(NC(=O)COc3ccc4ccccc4c3)cc2)CC1	-1.9	-25.2%	12.2%	35.5µM*	-18.4%	.
SMILES	PI5P4Ka inh	JMJD2A Tudor inh	HP1b chromo inh	G9a block	BAZ2B block	L3MBTL1 inh
O=C(Nc1cccc(C(=O)Nc2ccc(S(=O)(=O)O)c3cc(S(=O)(=O)O)cc(S(=O)(=O)O)c23)c1)Nc1cccc(C(=O)Nc2ccc(S(=O)(=O)O)c3cc(S(=O)(=O)O)cc(S(=O)(=O)O)c23)c1	.	.	.	0.597µM*	.	.
COc1ccc(-n2c(O)c(/C=N/n3cnnc3)c3ccccc3c2=O)cc1	-10.5	44.7µM*	14.7%	50.1µM*	56.2µM*	-10.8%
CCC(=O)Nc1cccc(-c2nnc(SCC(=O)c3ccccc3)n2C)c1	-20.1	39.8µM*	?	?	.	7.3%
COCCn1c(=O)c(-c2ccc(Cl)cc2)nc2cnc(Oc3cccc(Cl)c3)nc21	.	.	.	3.0%[0.501 µM]	.	.
CCCOc1cccc(C(=O)N2CCCCC2CCN2CCCCC2)c1 (stereo unspecified)	.	-18.6%	19.0%	-4.0%[59 µM]	-9.7%	.
COc1ccccc1OCC(=O)Nc1cc2c(cc1C(=O)O)OCCCO2	-9.2	79.4µM*	47.7%	7.94µM*	-19.7%	.
CC/C(C)=N/NS(=O)(=O)c1ccc(C)c([N+](=O)[O-])c1	8.6	-9.7%	15.5%	?	2.3%	.
CC(=O)c1cccc(Oc2cc(NN3CCCCC3)c([N+](=O)[O-])cc2[N+](=O)[O-])c1	4.4	?	-12.0%	50.1µM*	?	-24.6%
COc1ccc(CCNC(=O)c2ccc3c(c2)CCN3S(=O)(=O)c2ccccc2)cc1OC	.	-17.0%	35.2%	?	-14.9%	.
CCN1/C(=C/c2ccc3cc(C)ccc3[n+]2CC)Sc2ccc3sccc3c21	-12.6	?	?	.	.	.
CS(=O)(=O)c1cnc2c(S(=O)(=O)c3ccccc3)cnn2c1N	4.3	28.2µM*	1.2%	?	-25.0%	-17.6%
NS(=O)(=O)c1ccc(N=Nc2ccc(=O)[nH]c2O)cc1	-79.8*	35.5µM*	50.1µM*	-31.4%[2.33 µM]	44.7µM*	?
CCC(C)c1ccccc1OCCCN(C)Cc1ccccc1 (stereo unspecified)	-1.1	7.08µM*	16.8%	11.2µM*	?	4.2%
O=C(O)c1ccc(N/N=C/c2ccc(-c3cc(Cl)ccc3Cl)o2)cc1	-10.3	39.8µM*	-8.1%	-38.8%	79.4µM*	.
CC1(C)CC2(CC(c3ccc(F)cc3)c3ccc(O)cc3O2)NC(=S)N1 (stereo unspecified)	-8.2	?	10.1%	?	?	.
Cc1ccc(S(=O)(=O)N2CCN(CC(=O)N/N=C\c3ccc(O)c(O)c3)CC2)cc1	0.9	-13.3%	29.8%	39.8µM*	-24.3%	.
COc1ccc(/C(C)=N/Nc2nc(C)c(C(C)=O)s2)cc1	0.7	?	-7.3%	?	?	.
Cc1occc1C(=O)N/N=C/C=C\c1ccccc1[N+](=O)[O-]	-3.9	89.1µM*	-29.1%	?	?	-2.4%
COc1ccc(OC)c(Nc2nc(NCCCN(C)C)nc(N)c2[N+](=O)[O-])c1	-6.9	35.5µM*	-21.2%	44.7µM*	31.6µM*	-11.7%
COc1cccc(CNC(=O)Cc2c(C(=O)O)c(C)cn2C)c1	.	-12.0%	21.9%	6.4%[59 µM]	-23.3%	.
Fc1ccc(-c2csc(=Nc3cccc(C(F)(F)F)c3)n2Cc2ccc3c(c2)OCO3)cc1	.	-32.8%	-6.8%	?	?	.
CC1=CCC(C(=O)O)C(C(=O)NC2CCCCC2)C1 (stereo unspecified)	3.6	56.2µM*	?	31.6µM*	50.1µM*	.
